High-throughput results (PubChem BioAssay)
In the library only some 18% were active in any assay of this set; here they are far more common.
IL1B secr inh: blocks inflammasome-driven IL-1 beta release. THP-1 LPS/ATP IL-1B secretion, AlphaLISA, 16 h; stronger effect = lower value. activity change, % at 57.5 µM. hit rate 4.7% among 360,000. AID 743279; in the data active means activity change below about -50%; inconclusive means mostly about -30% to -49%
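THP-1 cells pretreated 1 hr with compounds (up to 57.5 uM final), then stimulated with LPS (250 ng/mL final) plus ATP (1.25 mM final); secreted IL-1B measured by AlphaLISA after 16 hr, decreased signal indicating inhibition.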
TDP1 cell noCPT: qHTS for Inhibitors of human tyrosyl-DNA phosphodiesterase 1 (TDP1): qHTS in cells in absence of CPT | DT40 Tdp1-/- hTDP1 cells, no CPT, ATP luminescence, 48 h | Potency, µM (titrated, usually from 46.2 µM), without a hit: top-dose activity change, negative = growth inhibition, hits mostly inhibitors | hit rate 15% among 420,000 | AID 686978, 2013; further: potency means the concentration at half of the fitted maximal effect; nearly all actives have a fitted effect of over 55% in size
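DT40 Tdp1-/-;hTDP1 cells, no CPT (DMSO vehicle only), 400 cells/well; compounds pin-transferred; ≥48 hr, 37 °C; CellTiter-Glo 30 min RT dark, luminescence read.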
Six1-Eya2 inh: inhibitors of human Six1/Eya2 interaction; Q15475+O00167; AlphaScreen GST-Six1/His-Eya2 binding, biochemical; stronger effect = lower value; activity change, % (test concentration not listed); hit rate 0.56% among 360,000; AID 651725; in the data active means activity change below about -65%; inconclusive means mostly about -30% to -63%
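Six1/Eya2 binding was read as AlphaScreen signal after compounds were pinned into GST-Six1 plus His-tagged Eya2 (5X stock 250/500 nM) in pH 8.0 Tris/NaCl/TCEP buffer, beads added, then incubated 1 h, 37 C, dark.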
TDP1 block: blocks human tyrosyl-DNA phosphodiesterase 1. Q9NUW8. recombinant TDP1, AlphaScreen DNA substrate cleavage. Potency, µM (top dose mostly 130 µM), for inactives: top-dose activity change, negative = inhibition, usual class: inhibitors. hit rate 0.28% among 350,000. AID 485290; further: potency means the concentration at half of the fitted maximal effect; nearly all actives have a fitted effect of over 40% in size
Target sequence (Q9NUW8 whole entry, looked up): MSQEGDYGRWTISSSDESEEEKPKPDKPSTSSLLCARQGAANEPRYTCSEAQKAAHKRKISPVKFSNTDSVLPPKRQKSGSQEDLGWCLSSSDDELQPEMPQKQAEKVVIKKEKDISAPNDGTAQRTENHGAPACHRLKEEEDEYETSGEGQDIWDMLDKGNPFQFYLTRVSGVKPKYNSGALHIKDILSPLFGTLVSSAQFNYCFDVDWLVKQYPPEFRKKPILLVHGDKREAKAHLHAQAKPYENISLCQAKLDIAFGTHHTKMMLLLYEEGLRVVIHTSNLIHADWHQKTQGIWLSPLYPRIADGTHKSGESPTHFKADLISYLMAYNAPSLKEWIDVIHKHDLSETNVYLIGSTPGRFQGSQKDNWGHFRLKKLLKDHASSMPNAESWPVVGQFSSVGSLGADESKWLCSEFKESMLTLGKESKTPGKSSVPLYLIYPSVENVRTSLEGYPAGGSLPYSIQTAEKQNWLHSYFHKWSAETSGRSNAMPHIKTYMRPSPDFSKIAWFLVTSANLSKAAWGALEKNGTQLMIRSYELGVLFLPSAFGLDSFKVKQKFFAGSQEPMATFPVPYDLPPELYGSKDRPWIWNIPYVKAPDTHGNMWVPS
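Recombinant human Tdp1 (E. coli-expressed, 1 nM final) preincubated with compounds 15 min at room temperature, then 5'-biotin/3'-phosphotyrosine-FITC DNA substrate (15 nM final) added for 5 min. AlphaScreen beads (10 ug/ml final) added 10 min; cleavage lowers signal.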
TDP1 cell CPT: DT40-hTDP1 cell growth loss with CPT. chicken DT40 Tdp1-/-;hTDP1 cells + 20 nM CPT, ATP luminescence, 48 h. Potency, µM (series often up to 46.2 µM), for the others: top-dose activity change, negative = growth inhibition, usual class: inhibitors. hit rate 12% among 420,000; further: potency means the concentration at half of the fitted maximal effect; nearly all actives have a fitted effect of over 55% in size
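Cell growth measured by CellTiter-Glo luminescence after a minimum 48 h, 37 C compound exposure with 20 nM CPT in Tdp1-knockout DT40 cells stably expressing hTDP1, seeded 400/well; qHTS titration format.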
CtBP-E1A inh: inhibitors of CtBP/E1A interaction; hit rate 0.49% among 340,000; AlphaScreen GST-E1A/His-CtBP binding, 1536-well; stronger effect = lower value; activity change, % (test concentration not listed); AID 651724; in the data active means activity change below about -65%; inconclusive means mostly about -30% to -63%
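Homogeneous bead-based format: GST-tagged E1A captured on glutathione donor beads, His-tagged CtBP on nickel acceptor beads; compounds precede bead addition by 2 h at 37 °C.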
Active calls of the source: *; ? = inconclusive; . = no result shown; ! = a repeat was not active; [ ] = remark or other dose. Unless noted, the call rests on the fitted dose curve; in most records, active means well fitted curve in the direction sought with a large enough effect; inconclusive means small, poorly fitted or top-dose-only effect, or another doubt; inactive means no such curve, though single readings can be large; an effect the other way counts as inactive or inconclusive. On the % scale 0 is the no-effect control and ±100 the full control effect.

SMILES	IL1B secr inh	TDP1 cell noCPT	Six1-Eya2 inh	TDP1 block	TDP1 cell CPT	CtBP-E1A inh
COC(=O)c1ccc2nc(-c3ccc(C)cc3)c(CC3CCCCC3)n2c1	9	16µM*	5	.	21µM*	5
CCCCCOc1ccc(/C=C/C(=O)Nc2sc(C(C)=O)c(C)c2C(=O)OCC)cc1OC	.	5.8µM*	.	2%[2.28 µM]	?	.
Cn1c(=O)c2c(nc(SCC(=O)Nc3ccc(F)cc3)n2Cc2ccccc2F)n(C)c1=O	.	?	.	1%	-23%	.
COc1ccc(N2CCN(C(=O)C3Cc4ccccc4CN3C(=O)c3ccccc3)CC2)cc1 (stereo not drawn)	0	?	-4	8%	-22%	-9
Cc1ccc(S(=O)(=O)c2ncccc2[N+](=O)[O-])cc1	-102*	0.65µM*	-24	.	1.2µM*	.
CC(C)(C)c1ccccc1NC(=O)c1cnn2c(C(F)F)cc(-c3ccccc3)nc12	.	-23%	.	-2%	-24%	.
CN(C)c1ccc(O)c2c1C[C@H]1C[C@H]3[C@H](N(C)C)C(=O)C(C(N)=O)=C(O)[C@@]3(O)C(=O)C1=C2O	.	21µM*!	.	.	6.5µM*	.
O=C(CN1CCN(Cc2ccc(F)cc2)CC1)Nc1nc2ccccc2s1	-7	26µM*	-2	.	-28%	.
O=C(Cn1cc(SCc2cccc(Cl)c2)c2ccccc21)N1CCCCCC1	.	?	.	0%	?	.
COc1cc(CCNC(=O)c2ccccc2NC(=O)C2=C(C)OCCS2)cc(OC)c1OC	-16	?	-15	2%	-67%	-10
Cc1ccc(OCCSc2nnc(-c3cccs3)o2)cc1	.	?	.	-14%	-14%	.
Cc1ccc2c(c1)C1(SC(C)C(=O)N1c1ccc(Cl)cc1)C(=O)N2 (stereo not drawn)	37	4.1µM*	-9	.	6.5µM*	3
COc1ccc(-c2nc(Cn3c(SCc4cccc(F)c4)nc4ccncc43)c(C)o2)cc1OC	?	?	-23	12%	?	-6
COc1ccc(C2CC(C(F)(F)F)n3nc(C(=O)O)c(Br)c3N2)cc1 (stereo not drawn)	25	-31%	4	9%	6%	1
Cc1cc(NC(=O)COc2ccccc2C)ccc1NC(=O)c1ccco1	-27	16µM*	-4	15%	23µM*	-15
COc1cc(O)c(C(=O)/C=C/c2ccccc2)c(OC)c1	-106*	18µM*	-1	14%[56.1 µM]	15µM*	0
Cc1ccc(NS(=O)(=O)c2ccc(NC(=O)C3CCCO3)cc2)cc1 (stereo not drawn)	2	12µM*	6	0%	?	6
COc1ccc(C(CNC(=O)c2oc3ccc(C)cc3c2C)N2CCOCC2)cc1 (stereo not drawn)	.	-94%	.	4%	23µM*	.
COc1cc(O)c2c(c1)C(=O)c1cc(C)cc(O)c1C2=O	.	-18%	.	10%[56.1 µM]	0%	.
COCCOC(=O)C1=C(C)N=C2SCCC(=O)N2C1/C=C/c1ccccc1 (stereo not drawn)	-23	18µM*	-24	4%	18µM*	-10
O=C(NCCN1CCOCC1)c1cc(-c2ccc(F)cc2)nc2ccccc12	-4	?	2	.	7%	0
CC(=O)Nc1ccc(S(=O)(=O)N(C)c2ccc(OCCOc3cccc(C)c3)cc2)cc1	4	?	-16	13µM*	?	-4
COc1cc2nc(N3CCCN(C)CC3)nc(OC3CCN(C)CC3)c2cc1OC	.	14µM*	.	.	?	.
Cc1ccc(C)c(NC(=O)Nc2nnc(N(CC(C)C)CC(C)C)s2)c1	.	?	.	9%	?	.
CNC(=S)N/N=C/c1cn(Cc2ccc(F)cc2)c2ccccc12	-20	10µM*	-12	11%	16µM*	-13
SMILES	IL1B secr inh	TDP1 cell noCPT	Six1-Eya2 inh	TDP1 block	TDP1 cell CPT	CtBP-E1A inh
O=C(Nc1ccc(F)cc1F)c1cc2ccccc2oc1=O	1	?	2	6%	-22%	.
CC1(C(=O)Nc2cccc(NS(C)(=O)=O)c2)CCN1Cc1ccccc1OC(F)F (stereo not drawn)	-22	16µM*	-3	.	23µM*	3
CCN(Cc1ccccc1)C(c1ccccn1)c1nnnn1C1CCCCC1 (stereo not drawn)	-11	?	8	-2%	?	-1
Cc1oc(-c2ccc(Cl)cc2)nc1CN1CCCC(C(=O)NCc2cccnc2)C1 (stereo not drawn)	-72*	12µM*	1	0%	9.2µM*	-4
Cc1nc(Sc2nnnn2C)c2c3c(sc2n1)CCC3	-57*	1.6µM*	0	8%	2.1µM*	4
C=CCOc1cccc(CNCc2ccncc2)c1	48	1%	6	.	-22%	-2
COc1ccccc1CNC(=O)CN(c1ccc(C)cc1)S(=O)(=O)c1c(C)nn(C)c1C	-10	-25%	-1	1%	-26%	-2
C/C(=N\NC(=O)c1ccc(Cl)cc1)c1ccc(Br)s1	-28	10µM*	2	3%	12µM*	1
N#CC1=C(N)N(c2ccccc2)C(=O)C1	8	4%	5	9%	-1%	-2
O=C(Cn1cnc2ccccc2c1=O)c1ccc2c(c1)OCCO2	-13	-6%	-1	6%	0%	2
O=C(CCCSc1nnc(Nc2ccccc2F)s1)N1CCOCC1	-20	?	-9	3%	-5%	0
CCOc1cc(NS(C)(=O)=O)c(OCC)cc1NC(=O)c1cccs1	-10	?	-6	5%	-26%	-7
Cc1ccc(C(=O)Nc2cccc(C(F)(F)F)c2)cc1NC(=O)c1ccno1	?	12µM*	-4	0%	?	5
COc1cccc(-n2c(-c3cccc(S(=O)(=O)N(C)C)c3)n[nH]c2=S)c1	22	-5%	-1	3%	-2%	9
Cc1sc(NC(=S)NC(=O)c2ccco2)c(C(N)=O)c1C	-3	0%	-1	-5%	13%	.
COc1ccc(-n2[nH]c3c(cnc4ccccc43)c2=O)cc1	-21	-1%	?	.	-5%	?
